Assay outcomes deposited in PubChem by The Scripps Research Institute Molecular Screening Center.
PAD4 inh: blocks human protein arginine deiminase 4. inhibition, % at 6.36 µM. AID 485272. recombinant PAD4, RCA probe fluorescence polarization. 330,000 compounds, 0.41% hits;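 active means percent inhibition above a cutoff equal to the mean of all tested compounds plus 3 SD, cut at about 15% in these data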;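 further: 0% = PAD4 with RCA probe and DMSO and 100% = probe without PAD4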
Target sequence (Q9UM07 whole entry, looked up): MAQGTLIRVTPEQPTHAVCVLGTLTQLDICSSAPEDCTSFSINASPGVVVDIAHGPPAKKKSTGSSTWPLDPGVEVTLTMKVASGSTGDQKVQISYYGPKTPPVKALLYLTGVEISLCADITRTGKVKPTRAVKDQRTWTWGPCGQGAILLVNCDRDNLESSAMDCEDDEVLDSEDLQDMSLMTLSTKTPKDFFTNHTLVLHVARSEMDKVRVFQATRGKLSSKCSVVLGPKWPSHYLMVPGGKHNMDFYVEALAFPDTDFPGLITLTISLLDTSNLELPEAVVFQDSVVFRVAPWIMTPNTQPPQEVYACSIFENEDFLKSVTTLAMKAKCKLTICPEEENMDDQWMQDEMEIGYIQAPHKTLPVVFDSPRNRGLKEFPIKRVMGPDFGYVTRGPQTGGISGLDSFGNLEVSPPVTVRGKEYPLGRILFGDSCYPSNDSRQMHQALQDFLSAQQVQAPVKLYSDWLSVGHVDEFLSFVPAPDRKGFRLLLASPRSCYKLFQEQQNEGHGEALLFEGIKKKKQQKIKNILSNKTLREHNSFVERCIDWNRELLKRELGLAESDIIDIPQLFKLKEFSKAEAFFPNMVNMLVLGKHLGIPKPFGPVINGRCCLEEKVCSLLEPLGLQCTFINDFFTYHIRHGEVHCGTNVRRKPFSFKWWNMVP
PME-1 primary: PME-1 (human) inhibition. AID 2130. 320,000 compounds, 0.53% hits. inhibition, % at 5.9 µM. recombinant PME-1, FP-Rh probe fluorescence polarization;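 active means inhibition above the campaign mean of all compounds plus 3 SD, cut at about 26% in these data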;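 further: competitive labeling of PME-1 active site by serine hydrolase directed probe; 0% = PME-1 with DMSO and 100% = wells lacking PME-1 enzyme; inhibitors block probe labeling so polarization falls and inhibition rises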
Fam108B counter: blocks mouse Fam108B hydrolase in RBBP9 counter-screen | recombinant Fam108B, FP-Rh probe fluorescence polarization | inhibition, % at 9.51 µM | 300,000 compounds, 0.33% hits | AID 1947;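 active means inhibition above the screen mean inhibition plus 3 SD, computed separately per campaign, cut at about 18% in these data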;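 further: inhibitors lower polarization as less probe binds the enzyme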
SIAE primary: blocks human sialic acid acetylesterase; 370,000 compounds, 0.69% hits; SIAE FP-Rh probe binding, fluorescence polarization; inhibition, % at 9.66 µM;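 active means inhibition above a cutoff: mean of compounds within the control limits plus 3 SD of those, cut at about 17% in these data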;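 further: 0% = plate median of compound wells and 100% = probe without SIAE protein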
TCR CD3 inh: human TCR-CD3 binding inhibition; TAMRA-labeled TCR probe fluorescence, biochemical; inhibition, % at 9.4 µM; 360,000 compounds, 0.37% hits; in the data active means inhibition above about 19%;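 further: recombinant mutant TCR 2C K166C tagged with TAMRA read by polarization; 0% = receptor in buffer alone and 100% = receptor with positive control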
PRMT1 inh: inhibitors of human PRMT1. Q99873. 370,000 compounds, 1.3% hits. inhibition, % at 2.79 µM. recombinant PRMT1, activity-based probe fluorescence polarization;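 active means inhibition above about 21% made by adding two undisclosed values, limit read from the data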
PRMT1 confirm: PRMT1 (human) inhibition, FP confirmation. shares compounds with PRMT1 inh. recombinant His-PRMT1, activity-based probe fluorescence polarization. inhibition, % at 2.79 µM. 3,300 compounds, 42% hits. AID 687036;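 active means mean inhibition across replicates above the hit cutoff derived for the earlier primary screen, cut at about 22% in these data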
The depositor's hits bear a star; . = no result given. Shown are actives, neighbours in structure and some others; about 2.6% of the full set was active somewhere.

SMILES	PAD4 inh	PME-1 primary	Fam108B counter	SIAE primary	TCR CD3 inh	PRMT1 inh	PRMT1 confirm
COc1ccc(-c2nnc(SCC(=O)Nc3cccc4ccccc34)n2Cc2ccco2)cc1	.	.	.	2.6	.	4.9	.
COc1cccc(/C=N/n2c(-c3cccs3)n[nH]c2=S)c1	3.5	8.1	6.6	1.2	0.1	27.5*	19.9
O=C(CSc1nc(O)cc(=O)[nH]1)N1CCCc2ccccc21	5.1	-1.5	-2.4	14.5	3.4	25.6*	6.8
Cc1sc(Cc2nc(O)cs2)nc1-c1ccccc1	-10.0	-2.0	-2.5	2.9	-0.9	58.0*	13.6
CCCC/C=C1/[C@H](c2ccccc2)N(C)C2=N[C@@H](c3ccccc3)CC(=O)N21	.	.	.	1.2	.	3.2	.
Cc1ccc(CNC(=O)CC(C)S(=O)(=O)c2ccc3c(c2)NC(=O)CS3)o1 (centres undefined)	0.4	4.1	-1.1	-8.4	-4.3	44.3*	15.1
CC(CCN1CCC(C(O)(c2ccccc2)c2ccccc2)CC1)Oc1cccc(F)c1 (centres undefined)	.	.	.	-5.5	.	-1.4	.
O=C(c1cc(F)ccc1F)N(Cc1ccccn1)CC1CCCO1 (centres undefined)	.	.	.	-4.9	.	-7.3	.
COC(=O)[C@@]1(C)[C@H]2C(=O)N(Cc3ccccc3)C(=O)[C@H]2[C@H]2CN=C(SCC(=O)c3ccccc3)N21	9.0	.	.	11.7	9.2	79.9*	58.3*
CC(C)c1ccc(N2C(=O)CC(Sc3ncn[nH]3)C2=O)cc1 (centres undefined)	3.0	-6.5	-3.4	0.1	5.3	60.8*	63.7*
CCCCNC(=O)C1(C(C)=O)CC(C(=O)OCC)=NO1 (centres undefined)	.	.	.	-3.1	.	-3.1	.
CN1CCN(C(=O)c2sc(=S)n(-c3ccccc3)c2N)CC1	4.8	-8.7	-1.8	2.0	6.8	76.5*	78.7*
Cc1[nH]c2ccc(-c3n[nH]c(=S)n3-c3ccccc3)cc2c1C	-4.7	10.2	3.2	-2.9	2.3	16.7	.
O=C(Cn1c(=O)n(Cc2ccco2)c(=O)c2c3c(sc21)CCCC3)Nc1ccccc1	-11.4	-70.1	-45.9	-50.3	-3.6	8.4	.
CCOC(=O)c1c(/N=C/c2cc(OC)cc([N+](=O)[O-])c2O)sc(C)c1C	-5.9	0.6	-1.2	6.1	5.2	3.6	.
Cc1nc2ccccc2c(=O)n1/N=C/c1ccccc1O	3.9	-16.2	-0.7	4.1	-8.2	-1.3	.
CCOC(=O)c1c(-c2ccc(C)o2)csc1NC(=O)CN1CCC(C(N)=O)CC1	0.2	-4.5	-7.3	-3.4	-2.7	14.4	.
Cc1c(CCCC(=O)O)sc(N)c1C(=O)c1cccc(C(F)(F)F)c1	-0.1	-3.0	-1.9	-0.8	-7.0	31.4*	11.3
CCN(CC)C(=O)CSc1nnc([C@@H](N)Cc2ccccc2)o1	2.0	0.7	-1.6	2.0	1.5	3.8	.
COC(=O)Nc1ccc(SCC(=O)c2ccccc2)cc1	6.5	2.0	0.7	3.8	3.1	25.8*	20.6
Fc1ccc(N2CCN(C3=Nc4ccccc4Sc4ccccc43)CC2)cc1	.	.	.	-2.5	.	0.4	.
CC(=O)Nc1ccc(C2=NNC(=NCC3CCCO3)SC2)cc1 (centres undefined)	12.9	0.5	3.0	-0.1	-4.3	40.9*	33.2*
Nc1ccccc1SC1CC(=O)N(c2ccc3c(c2)OCCO3)C1=O (centres undefined)	-0.5	4.1	0.7	4.4	2.6	-0.4	.
O=C(CN1C(=O)NC2(CCOc3ccccc32)C1=O)c1ccc(F)c(F)c1 (centres undefined)	-10.0	-2.0	-4.3	-6.5	8.2	-10.0	.
CCOc1ccc2nc(SCC(=O)NC(=O)NCc3ccco3)sc2c1	-4.6	-5.6	-9.0	-13.1	4.9	6.3	.
SMILES	PAD4 inh	PME-1 primary	Fam108B counter	SIAE primary	TCR CD3 inh	PRMT1 inh	PRMT1 confirm
CCN1C[C@@H]2[C@@H]3C(=O)N(Cc4ccccc4)C(=O)[C@@H]3[C@](CC)(C(=O)OC)N2C1=NCc1ccccc1	.	.	.	9.7	8.0	31.7*	5.8
O=C(NCc1cccnc1)c1cccc(S(=O)(=O)Nc2ccc(F)cc2)c1	.	.	.	1.4	6.3	1.8	.
O=C1C(=O)N(Cc2ccc(-c3ccccc3)cc2)c2ccc(OC(F)(F)F)cc21	.	.	.	0.7	.	2.7	.
Cc1ccc(NC(=O)C(=O)Nc2ccc(C)cn2)nc1	-1.4	1.3	-2.9	1.4	8.9	-0.6	.
O=C(CC1Sc2ncnn2C1=O)Nc1ccc(Br)cc1 (centres undefined)	-5.0	-7.7	-4.3	-1.7	-1.9	52.6*	53.5*
CC(C)Cn1c(N)c(C(=O)CSc2ncccn2)c(=O)n(C)c1=O	0.9	0.3	-0.9	-5.8	-7.5	58.1*	3.7
CCC(C)(C)n1nnnc1C(C(C)C)N(Cc1ccco1)Cc1cc2cc3c(cc2[nH]c1=O)OCO3 (centres undefined)	-3.7	6.3	-3.9	-4.4	-2.2	41.1*	4.7
NC(=O)SCC(=O)Nc1cccc(Cl)c1	5.3	-3.1	1.0	-2.8	4.1	73.2*	100.7*
C=C(C)CSc1nc2sc(C)c(C)c2c(=O)n1C	.	.	.	-1.4	.	0.6	.
c1cc2c(cc1NC1CCCCCC1)OCO2	-1.1	-2.9	3.9	11.1	-4.1	34.7*	31.8*
Cc1c(Cl)cccc1NC(=O)CSC(N)=O	6.8	6.0	-0.4	-6.4	0.3	31.0*	96.2*
COc1ccc(CCN(C(=S)Nc2ccccc2)C2CC(=O)N(c3ccccc3)C2=O)cc1 (centres undefined)	-6.4	-1.5	-1.1	-1.7	8.2	-1.6	.
COc1ccc(S(=O)(=O)Nc2ccccc2C(=O)Nc2nc(-c3ccc(F)cc3)cs2)cc1OC	-6.0	15.6	16.2	-7.7	-2.4	2.8	.
CCc1ccccc1N1CSC2=C(C#N)C(c3cc(OC)c(OC)cc3OC)CC(=O)N2C1 (centres undefined)	-19.0	-2.2	2.6	9.7	-5.0	62.1*	79.4*
O=C1CC(N2CCN(c3ccc(Cl)c(Cl)c3)CC2)C(=O)N1 (centres undefined)	-3.6	1.3	0.3	-1.8	4.2	1.0	.
CC(C)OCCCNC(=S)Nc1ccc(S(N)(=O)=O)cc1	-6.3	-5.9	-0.9	4.4	3.9	40.1*	58.5*
O=C(CC1SC2=NCCN2C1=O)Nc1ccc(Br)cc1 (centres undefined)	-5.4	5.7	1.7	1.8	1.1	-2.1	.
Cc1ccc2oc(C(=O)N(C)Cc3ccc(C)o3)c(C)c2c1	1.5	2.3	5.1	0.8	-10.6	50.8*	64.4*
COC(=O)c1ccc2nc(-c3ccco3)c(Cc3ccc(C)cc3)n2c1	.	.	.	1.6	-4.2	33.8*	10.3
